Data: PubChem BioAssay
Active and inactive are the calls of the source. Unless noted, the rule behind the calls is not given here.

Assays:
[1] = test system: Wnt5a (protein binding on small-molecule microarray); assay: Wnt5a binders on small-molecule microarray, primary screen, biophysical, 635/667 nm fluorescence (AID 1142); conditions: 635 nm fluorescence, higher = more signal;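 note: fluorescence read at 667 nm with signal to noise per printed feature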
[2] = cell viability in Huh7 cells, primary screen, cytotoxicity control for HCV replication inhibitor project, CellTiter-Glo luminescence, basal, 48 h (AID 1143); conditions: Huh7 HCV replicon, higher = more signal, called active from +8 up or from −8 down;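 note: Huh7 hepatoma cells carrying a hepatitis C replication reporter with no stimulus; test concentration not given here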
[3] = P. aeruginosa biofilm formation inhibitors, primary screen, PAO1 strain, BacTiter-Glo luminescence, LB-PBS (AID 1144); conditions: 12 h, higher = more signal
[4] = CREB reporter modulators without forskolin, primary screen, cell-based, PC12, CRE-LacZ reporter, unstimulated (AID 1145); conditions: no forskolin, luminescence, 4.5 h, higher = more signal, called active from +8 up or from −8 down
[5] = CREB reporter modulators under forskolin, primary screen, cell-based, PC12, CRE-LacZ reporter, forskolin-stimulated (AID 1146); conditions: luminescence, 4.5 h, higher = more signal, called active from +8 up or from −8 down;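 note: PC12 cells with 6xCRE LacZ reporter stimulated by forskolin 10 µM; beta-galactosidase reporter signal reflecting CREB driven transcription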
[6] = target: Streptavidin (Streptomyces avidinii) (UniProt P22629); assay: streptavidin binders on small-molecule microarray, primary screen, artefact control for SMM compound annotation, biophysical, 635/667 nm fluorescence (AID 1147); conditions: streptavidin binding, higher = more signal;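 note: signal reflects streptavidin binding to arrayed compounds as a control protein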
Chain of Streptavidin (Streptomyces avidinii) (P22629 whole entry, looked up): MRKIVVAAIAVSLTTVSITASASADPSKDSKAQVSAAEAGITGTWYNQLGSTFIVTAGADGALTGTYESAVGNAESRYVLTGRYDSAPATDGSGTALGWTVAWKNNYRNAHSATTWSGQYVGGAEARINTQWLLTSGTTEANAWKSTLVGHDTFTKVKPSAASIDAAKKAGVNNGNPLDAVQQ

[7] = small-molecule binders of probe aInhba, primary screen, biochemical, small-molecule microarray, 635/667 nm fluorescence (AID 1148); conditions: higher = more signal;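 note: score merges 667nm spot fluorescence with signal-to-noise for antibody binding to printed compounds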
Torsin-1A (Homo sapiens) [8] = target: Torsin-1A (Homo sapiens) (UniProt O14656); assay: torsin A binders from cell lysate, primary screen, small-molecule microarray, wild-type, 635/667 nm (AID 1149); conditions: COS7 hTOR1A-WT lysate, 635 nm fluorescence, higher = more signal
Chain of Torsin-1A (Homo sapiens) (O14656 whole entry, looked up): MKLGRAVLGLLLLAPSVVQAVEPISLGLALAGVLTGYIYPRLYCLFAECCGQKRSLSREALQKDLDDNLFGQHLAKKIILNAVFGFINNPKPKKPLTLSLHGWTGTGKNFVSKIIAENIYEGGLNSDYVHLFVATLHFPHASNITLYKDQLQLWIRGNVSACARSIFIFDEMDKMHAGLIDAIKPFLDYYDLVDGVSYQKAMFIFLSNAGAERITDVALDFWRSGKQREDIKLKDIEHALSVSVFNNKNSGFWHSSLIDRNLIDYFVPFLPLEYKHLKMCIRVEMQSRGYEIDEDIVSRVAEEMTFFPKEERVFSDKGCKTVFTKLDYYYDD

Torsin-1A (Homo sapiens) [9] = target: Torsin-1A (Homo sapiens) (UniProt O14656); assay: small-molecule binders of mutant TOR1A in lysate, primary screen, cell lysate, small-molecule microarray, COS7 lysate, 635/667 nm fluorescence (AID 1150); conditions: COS7 hTOR1A mutant lysate, 635 nm fluorescence, higher = more signal;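 note: score pools 667 nm emission and signal to noise measuring lysate protein binding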
[10] = test system: Sonic hedgehog protein (Shh); assay: small-molecule binders of Shh protein, primary screen, biochemical, small-molecule microarray, 635/667 nm fluorescence (AID 1151); conditions: small-molecule microarray binding, 635 nm fluorescence; higher = more signal;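 note: Shh protein binding to compounds spotted on small-molecule microarray slides; score combines spot fluorescence intensity with signal-to-noise across triplicate slides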
[11] = E. coli DRC41 culture turbidity changes, primary screen, E. coli filamentation inducer project, strain DRC41, OD650, 48 h (AID 1152);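 note: E. coli MC1000 strain DRC41 lacking acrAB efflux pump and sulA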; conditions: E. coli DRC41 (acrAB sulA), higher = more signal, called active from +8 up or from −8 down
[12] = small-molecule binders of probe aLefty1, primary screen, biochemical, small-molecule microarray, 635/667 nm fluorescence (AID 1153); conditions: higher = more signal;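 note: score merges spot fluorescence with signal-to-noise ratio from the scanned slide images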
[13] = PSAC antagonists in infected red cells, primary screen, cell-based, P. falciparum Indochina, OD700, 1 h (AID 1154); conditions: P. falciparum Indochina infected RBC osmotic lysis, higher = more signal, called active from +8 up or from −8 down
[14] = PSAC antagonists in infected red cells, primary screen, cell-based, P. falciparum Indochina, OD700, 2 h (AID 1155);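 note: lysis reports solute entry through the parasite surface anion channel PSAC; channel blockers reduce lysis of infected cells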; conditions: P. falciparum Indochina infected erythrocytes, osmotic lysis OD700; higher = more signal, called active from +8 up or from −8 down
[15] = osmotic lysis modulators in infected erythrocytes, primary screen, PSAC antagonist project, cell-based, P. falciparum Indochina, OD700, 3 h (AID 1156); conditions: higher = more signal, called active from +8 up or from −8 down
[16] = PSAC antagonists in infected red cells, primary screen, cell-based, P. falciparum Indochina, OD700, 18 h (AID 1157); conditions: P. falciparum Indochina infected erythrocytes, osmotic lysis OD700, 18 h; higher = more signal, called active from +8 up or from −8 down
[17] = modulators of S6 phosphorylation in cells, primary screen, cell-based, A549, cytoblot, luminescence, serum-stimulated (AID 1158); conditions: A549 phospho-S6 cytoblot, 5 h, higher = more signal;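 note: serum-stimulated A549 lung adenocarcinoma cells; signal is phosphorylated S6 detected by cytoblot immunostaining with HRP secondary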
[18] = target: NADPH oxidase 2 (Homo sapiens) (UniProt P04839); assay: NOX2-dependent H2O2 signal modulators, primary screen, NOX inhibitor project, cell-based, HEK293-NOX2, PMA-stimulated, Amplex Red fluorescence (AID 1159); conditions: 45 min, higher = more signal, called active from +8 up or from −8 down; note: test concentration not given here
Chain of NADPH oxidase 2 (Homo sapiens) (P04839 whole entry, looked up): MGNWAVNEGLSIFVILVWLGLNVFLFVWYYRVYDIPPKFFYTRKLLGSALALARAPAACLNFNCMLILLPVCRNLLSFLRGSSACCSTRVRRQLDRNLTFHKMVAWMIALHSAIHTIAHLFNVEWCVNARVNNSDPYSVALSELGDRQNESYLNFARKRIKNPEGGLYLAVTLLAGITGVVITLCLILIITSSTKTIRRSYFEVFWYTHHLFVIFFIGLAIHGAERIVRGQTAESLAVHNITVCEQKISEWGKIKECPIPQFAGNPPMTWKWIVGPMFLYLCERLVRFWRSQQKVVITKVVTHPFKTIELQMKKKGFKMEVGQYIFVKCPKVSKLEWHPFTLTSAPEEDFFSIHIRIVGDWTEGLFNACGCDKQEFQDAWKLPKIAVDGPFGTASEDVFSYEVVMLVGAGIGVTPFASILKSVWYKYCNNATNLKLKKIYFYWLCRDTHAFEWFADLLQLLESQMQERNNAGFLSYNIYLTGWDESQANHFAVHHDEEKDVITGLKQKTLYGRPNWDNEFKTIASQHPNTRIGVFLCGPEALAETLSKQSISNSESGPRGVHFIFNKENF

[19] = target: NADPH oxidase 4 (Homo sapiens) (UniProt Q9NPH5); assay: NOX4-dependent H2O2 signal modulators, primary screen, NOX inhibitor project, cell-based, HEK293-NOX4, tetracycline-induced, Amplex Red fluorescence (AID 1160); conditions: 45 min, higher = more signal, called active from +8 up or from −8 down
Chain of NADPH oxidase 4 (Homo sapiens) (Q9NPH5 whole entry, looked up): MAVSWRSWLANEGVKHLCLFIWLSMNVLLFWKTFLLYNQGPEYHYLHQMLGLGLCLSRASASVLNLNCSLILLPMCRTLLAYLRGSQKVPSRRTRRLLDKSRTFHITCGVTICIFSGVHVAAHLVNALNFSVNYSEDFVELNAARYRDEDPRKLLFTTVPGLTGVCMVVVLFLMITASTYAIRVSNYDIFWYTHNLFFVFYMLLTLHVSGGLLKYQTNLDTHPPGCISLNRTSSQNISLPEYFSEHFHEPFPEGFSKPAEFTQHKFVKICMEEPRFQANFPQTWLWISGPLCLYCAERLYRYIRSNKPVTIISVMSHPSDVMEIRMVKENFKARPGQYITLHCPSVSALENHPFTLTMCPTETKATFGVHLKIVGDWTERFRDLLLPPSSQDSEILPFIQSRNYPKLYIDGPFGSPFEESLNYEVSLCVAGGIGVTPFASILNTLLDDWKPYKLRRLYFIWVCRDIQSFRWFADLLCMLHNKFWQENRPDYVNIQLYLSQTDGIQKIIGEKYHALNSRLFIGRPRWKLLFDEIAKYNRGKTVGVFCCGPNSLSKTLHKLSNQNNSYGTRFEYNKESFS

[20] = target: NADPH oxidase 5 (Homo sapiens) (UniProt Q96PH1); assay: NOX5-dependent H2O2 signal modulators, primary screen, NOX inhibitor project, cell-based, HEK293-NOX5, Amplex Red fluorescence (AID 1161); conditions: HEK293-NOX5, ionomycin, 45 min, higher = more signal
Chain of NADPH oxidase 5 (Homo sapiens) (Q96PH1 whole entry, looked up): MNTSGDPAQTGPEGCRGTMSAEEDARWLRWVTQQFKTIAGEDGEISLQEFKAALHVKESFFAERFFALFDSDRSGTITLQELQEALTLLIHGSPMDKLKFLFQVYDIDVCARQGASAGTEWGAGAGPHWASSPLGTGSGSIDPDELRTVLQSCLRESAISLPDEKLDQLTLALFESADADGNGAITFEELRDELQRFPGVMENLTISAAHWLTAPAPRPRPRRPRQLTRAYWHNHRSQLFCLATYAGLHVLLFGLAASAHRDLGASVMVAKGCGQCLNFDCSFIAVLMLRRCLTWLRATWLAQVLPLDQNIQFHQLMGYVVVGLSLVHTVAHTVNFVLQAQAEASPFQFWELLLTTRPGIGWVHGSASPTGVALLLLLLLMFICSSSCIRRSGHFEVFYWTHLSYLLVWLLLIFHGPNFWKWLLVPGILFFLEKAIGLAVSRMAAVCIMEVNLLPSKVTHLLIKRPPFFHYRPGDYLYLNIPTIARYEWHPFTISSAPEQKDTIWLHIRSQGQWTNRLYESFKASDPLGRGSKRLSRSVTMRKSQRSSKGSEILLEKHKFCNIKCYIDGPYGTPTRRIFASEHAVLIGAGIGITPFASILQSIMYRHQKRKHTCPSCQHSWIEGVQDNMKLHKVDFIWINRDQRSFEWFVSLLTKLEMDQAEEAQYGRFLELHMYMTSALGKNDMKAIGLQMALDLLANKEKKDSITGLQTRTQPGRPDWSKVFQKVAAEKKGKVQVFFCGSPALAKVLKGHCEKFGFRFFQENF

| SMILES | composite z-score [1] | z-score [2] | z-score [3] | z-score [4] | z-score [5] | composite z-score [6] | composite z-score [7] | composite z-score (Torsin-1A (Homo sapiens) [8]) | composite z-score (Torsin-1A (Homo sapiens) [9]) | composite z-score [10] | z-score [11] | composite z-score [12] | z-score [13] | z-score [14] | z-score [15] | z-score [16] | z-score [17] | z-score [18] | z-score [19] | z-score [20] |
| --- | --- | --- | --- | --- | --- | --- | --- | --- | --- | --- | --- | --- | --- | --- | --- | --- | --- | --- | --- | --- |
| CC1CC/C=C\[C@H]2OC34C=CCN(Cc5ccccc5)C(=O)[C@H]3N(CCCCCCO)C(=O)[C@@H]4C2C(=O)O1 (stereo not given in full) | -0.523 | -0.649 (inactive) | 2.79 (inactive) | 0.329 (inactive) | 0.138 (inactive) | -0.871 | -0.206 | 1.4 | -0.549 | 0.06 | 0.528 (inactive) | 0.0249 | -0.107 (inactive) | 0.179 (inactive) | 0.731 (inactive) | 0.111 (inactive) | 1.98 | 1.71 (inactive) | 0.185 (inactive) | 2.2 |
| Cc1ccc(S[C@]2(C(=O)NCCCN(C)C)CC(=O)N(Cc3ccccc3C(F)(F)F)[C@@H]2c2ccc(CO)cc2I)cc1 | -0.379 | -1.13 (inactive) | 0.323 (inactive) | -0.464 (inactive) | 1.66 (inactive) | -0.493 | 0.189 | 0.22 | -0.144 | -0.117 | -0.527 (inactive) | -0.629 | 3.14 (inactive) | 0.684 (inactive) | 0.32 (inactive) | 0.377 (inactive) | -0.579 | -0.632 (inactive) | -1.08 (inactive) | 1.96 |
| Cc1ccc(S[C@]2(C(=O)NCc3ccccc3)CC(=O)N(Cc3ccccc3C(F)(F)F)[C@@H]2c2ccc(CO)cc2)cc1 | -0.666 | -2.35 (inactive) | -0.937 (inactive) | -0.0888 (inactive) | -0.0177 (inactive) | -1.05 | 0.0391 | -1.02 | -0.687 | -0.998 | 0.995 (inactive) | -0.012 | 0.485 (inactive) | -0.797 (inactive) | -1.37 (inactive) | -0.802 (inactive) | 1.24 | -1.69 (inactive) | 0.0366 (inactive) | -0.3 |
| CC(=O)c1ccc(C(O)C2C=CC3C(=O)N(c4ccccc4)C(=O)C3N2Nc2ccc(C(C)C)cc2)cc1 (stereo not given) | 0.0129 | -1.16 (inactive) | -0.853 (inactive) | 1.4 (inactive) | -0.17 (inactive) | 1.43 | 0.361 | -0.127 | 0.135 | 0.295 | -1.08 (inactive) | 0.281 | 12.7 (active) | 3.03 (inactive) | 1.42 (inactive) | 1.47 (inactive) | -0.617 | -1.6 (inactive) | -1.6 (inactive) | -2.08 |
| C#CCN1[C@@H](Cc2ccccc2)C(=O)O[C@H](Cc2ccccc2)[C@@H]1/C=C/C1CC1 | -0.0041 | -3.05 (inactive) | 1.18 (inactive) | 2.12 (inactive) | -0.0861 (inactive) | -0.497 | -0.0763 | 0.459 | 0.84 | 0.482 | 0.827 (inactive) | -0.103 | -0.396 (inactive) | 0.317 (inactive) | -0.199 (inactive) | -0.48 (inactive) | -0.328 | -0.279 (inactive) | -0.284 (inactive) | -2.19 |
| CCOC(=O)C[C@H]1[C@H](OC(=O)c2ccccc2-c2ccccc2)[C@@H](NC(=O)c2ccc3ccccc3c2)c2cc(OCCCO)ccc2N1C(=O)Cc1ccc(OC)cc1 | 0.23 | 0.0138 (inactive) | 0.619 (inactive) | 3.37 (inactive) | 0.654 (inactive) | -0.0096 | -0.128 | 0.0216 | 0.768 | -0.314 | -0.878 (inactive) | -0.241 | 4.15 (inactive) | 0.403 (inactive) | -0.681 (inactive) | 0.281 (inactive) | 0.12 | 0.0357 (inactive) | 1.02 (inactive) | 1.01 |
| C=CCC(OC(C)=O)[C@@H]1[C@@H](N(Cc2cc3ccccc3o2)C(=O)Cc2ccc(OC)cc2)c2cc(OCCCO)ccc2N1C(=O)c1ccc2ccccc2n1 (stereo not given in full) | -0.124 | -1.03 (inactive) | 0.267 (inactive) | 4.52 (inactive) | -0.24 (inactive) | 0.229 | -0.0103 | 0.135 | -0.136 | 0.0685 | 0.697 (inactive) | 0.231 | 2.75 (inactive) | 0.567 (inactive) | 0.867 (inactive) | 0.186 (inactive) | 0.856 | 0.226 (inactive) | -1.14 (inactive) | 1.52 |
| O=C(NCc1ccccc1)[C@@H]1c2ccccc2C(=O)N(Cc2cc(C(F)(F)F)cc(C(F)(F)F)c2)[C@H]1c1ccc(CO)cc1 | 0.145 | -1.69 (inactive) | -1.69 (inactive) | 0.0387 (inactive) | 0.119 (inactive) | 0.556 | -0.0405 | -0.137 | 0.759 | 1.93 | -0.0343 (inactive) | 0.0004 | 2.87 (inactive) | 0.55 (inactive) | 2.48 (inactive) | 0.352 (inactive) | -0.0959 | 0.736 (inactive) | 0.284 (inactive) | 1.52 |
